About 7,900 targets were measured; listed, in parts, are those with a hit and a random draw of the rest. About 0.6% of all pairs of compound and target were hits. Values without a mark were called inactive.
compound: C[C@H](Nc1ncnc2nc[nH]c12)c1cc2cccc(Cl)c2c(=O)n1-c1ccccc1 [duvelisib]; test: log2 fold change, soluble protein after heating vs DMSO (PISA); higher = thermal stabilisation; K562 cells, 10 uM, 30 min; active = over 0.2 and 3.5 SD of the protein, either way, in both replicates (recomputed)
Outline: (§1)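 Aliquots of K562 cells (2×10^6 cells/mL) treated with 10 μM compound for 30 min were heated for 3 min over 48°C-58°C. After pooling and extraction in PBS with 0.5% NP-40 at 4°C, soluble protein from a 21,000xg, 90 min spin was quantified by TMTpro 16plex LC-MS/MS with channel sums equalised. Thermal stability is expressed against control samples, from duplicates, as a log2 fold change.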

Chain of UniProt P39880 (P39880 whole entry, looked up): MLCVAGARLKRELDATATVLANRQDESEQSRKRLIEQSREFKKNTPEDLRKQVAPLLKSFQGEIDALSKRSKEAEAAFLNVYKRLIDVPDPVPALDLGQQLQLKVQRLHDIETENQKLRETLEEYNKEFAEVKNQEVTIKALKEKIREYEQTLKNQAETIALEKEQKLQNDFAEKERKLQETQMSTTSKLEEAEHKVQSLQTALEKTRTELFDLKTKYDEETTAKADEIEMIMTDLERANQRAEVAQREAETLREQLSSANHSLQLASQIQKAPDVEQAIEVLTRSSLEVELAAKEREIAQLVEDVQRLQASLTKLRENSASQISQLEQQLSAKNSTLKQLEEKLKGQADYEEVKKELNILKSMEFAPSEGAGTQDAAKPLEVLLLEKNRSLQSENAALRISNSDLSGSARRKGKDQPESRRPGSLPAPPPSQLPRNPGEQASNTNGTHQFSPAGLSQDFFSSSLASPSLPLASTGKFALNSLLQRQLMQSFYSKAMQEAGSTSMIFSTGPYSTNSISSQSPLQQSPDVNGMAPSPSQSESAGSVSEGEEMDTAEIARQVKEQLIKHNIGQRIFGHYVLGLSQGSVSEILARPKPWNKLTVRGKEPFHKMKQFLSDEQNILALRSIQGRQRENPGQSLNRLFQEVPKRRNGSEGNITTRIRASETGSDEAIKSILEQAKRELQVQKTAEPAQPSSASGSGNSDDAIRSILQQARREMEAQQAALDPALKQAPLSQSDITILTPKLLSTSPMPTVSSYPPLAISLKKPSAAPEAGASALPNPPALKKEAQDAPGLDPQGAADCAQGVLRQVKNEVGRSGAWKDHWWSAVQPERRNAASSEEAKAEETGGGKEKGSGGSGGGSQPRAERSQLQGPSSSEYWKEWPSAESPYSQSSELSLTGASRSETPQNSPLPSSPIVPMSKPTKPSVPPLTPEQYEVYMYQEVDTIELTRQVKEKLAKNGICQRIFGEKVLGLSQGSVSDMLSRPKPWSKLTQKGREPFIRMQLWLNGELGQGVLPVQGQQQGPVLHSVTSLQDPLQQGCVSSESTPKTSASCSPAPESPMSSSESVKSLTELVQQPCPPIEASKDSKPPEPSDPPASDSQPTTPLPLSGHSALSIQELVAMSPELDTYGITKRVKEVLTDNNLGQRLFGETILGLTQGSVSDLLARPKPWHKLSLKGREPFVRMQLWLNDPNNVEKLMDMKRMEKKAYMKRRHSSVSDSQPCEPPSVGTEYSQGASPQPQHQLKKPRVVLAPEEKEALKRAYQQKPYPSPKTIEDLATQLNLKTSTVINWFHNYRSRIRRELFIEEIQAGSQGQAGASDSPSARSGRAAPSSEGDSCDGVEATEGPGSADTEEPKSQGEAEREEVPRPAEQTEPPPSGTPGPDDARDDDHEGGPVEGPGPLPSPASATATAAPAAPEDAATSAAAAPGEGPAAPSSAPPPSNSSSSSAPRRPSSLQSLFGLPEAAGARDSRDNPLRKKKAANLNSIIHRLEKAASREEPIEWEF
Chain of UniProt Q13409 (Q13409 whole entry, looked up): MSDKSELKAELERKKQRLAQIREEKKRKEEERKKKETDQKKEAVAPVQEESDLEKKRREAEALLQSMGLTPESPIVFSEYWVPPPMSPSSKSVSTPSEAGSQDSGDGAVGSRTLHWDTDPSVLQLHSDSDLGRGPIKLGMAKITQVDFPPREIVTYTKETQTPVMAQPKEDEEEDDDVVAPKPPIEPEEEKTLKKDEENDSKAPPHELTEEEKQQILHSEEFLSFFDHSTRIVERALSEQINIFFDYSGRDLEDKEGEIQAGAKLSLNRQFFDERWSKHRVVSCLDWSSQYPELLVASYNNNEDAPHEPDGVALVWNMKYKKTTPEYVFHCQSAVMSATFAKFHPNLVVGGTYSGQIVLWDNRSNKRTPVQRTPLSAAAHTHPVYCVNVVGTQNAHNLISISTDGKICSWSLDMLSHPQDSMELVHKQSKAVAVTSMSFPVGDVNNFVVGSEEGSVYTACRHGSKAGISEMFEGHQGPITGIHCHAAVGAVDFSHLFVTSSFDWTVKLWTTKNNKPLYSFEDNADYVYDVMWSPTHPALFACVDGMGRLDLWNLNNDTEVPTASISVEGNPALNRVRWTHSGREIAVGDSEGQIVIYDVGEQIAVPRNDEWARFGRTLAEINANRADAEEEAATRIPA
Chain of UniProt P11182 (P11182 whole entry, looked up): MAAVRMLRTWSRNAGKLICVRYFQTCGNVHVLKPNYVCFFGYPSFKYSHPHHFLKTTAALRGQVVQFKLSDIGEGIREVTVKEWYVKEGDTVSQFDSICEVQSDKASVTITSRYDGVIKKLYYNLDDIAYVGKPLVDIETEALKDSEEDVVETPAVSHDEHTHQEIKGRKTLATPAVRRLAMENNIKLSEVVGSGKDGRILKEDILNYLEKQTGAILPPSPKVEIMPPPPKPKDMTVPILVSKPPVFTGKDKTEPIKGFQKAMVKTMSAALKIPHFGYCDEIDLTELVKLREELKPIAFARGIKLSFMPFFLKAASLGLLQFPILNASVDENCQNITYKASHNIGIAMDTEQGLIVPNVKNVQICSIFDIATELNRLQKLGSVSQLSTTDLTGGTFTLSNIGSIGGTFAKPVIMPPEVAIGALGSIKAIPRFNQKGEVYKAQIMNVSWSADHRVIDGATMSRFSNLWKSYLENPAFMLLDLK
Chain of UniProt Q13948 (Q13948 whole entry, looked up): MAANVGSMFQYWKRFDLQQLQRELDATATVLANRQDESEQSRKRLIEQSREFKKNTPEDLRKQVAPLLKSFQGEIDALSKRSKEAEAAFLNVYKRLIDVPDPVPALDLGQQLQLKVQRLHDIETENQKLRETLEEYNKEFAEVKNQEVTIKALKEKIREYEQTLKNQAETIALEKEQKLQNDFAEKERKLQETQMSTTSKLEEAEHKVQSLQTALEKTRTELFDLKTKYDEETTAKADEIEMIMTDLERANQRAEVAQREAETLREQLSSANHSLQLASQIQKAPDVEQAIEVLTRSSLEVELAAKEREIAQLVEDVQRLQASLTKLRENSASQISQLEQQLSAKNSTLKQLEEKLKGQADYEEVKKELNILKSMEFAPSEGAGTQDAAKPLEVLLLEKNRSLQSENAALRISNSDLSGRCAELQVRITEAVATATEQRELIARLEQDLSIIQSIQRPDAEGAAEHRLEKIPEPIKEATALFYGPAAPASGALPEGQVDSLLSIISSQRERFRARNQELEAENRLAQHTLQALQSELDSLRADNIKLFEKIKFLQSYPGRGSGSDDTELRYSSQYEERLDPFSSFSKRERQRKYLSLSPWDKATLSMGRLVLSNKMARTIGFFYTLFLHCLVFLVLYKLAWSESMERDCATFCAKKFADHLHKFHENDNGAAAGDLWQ
Chain of UniProt P07711 (P07711 whole entry, looked up): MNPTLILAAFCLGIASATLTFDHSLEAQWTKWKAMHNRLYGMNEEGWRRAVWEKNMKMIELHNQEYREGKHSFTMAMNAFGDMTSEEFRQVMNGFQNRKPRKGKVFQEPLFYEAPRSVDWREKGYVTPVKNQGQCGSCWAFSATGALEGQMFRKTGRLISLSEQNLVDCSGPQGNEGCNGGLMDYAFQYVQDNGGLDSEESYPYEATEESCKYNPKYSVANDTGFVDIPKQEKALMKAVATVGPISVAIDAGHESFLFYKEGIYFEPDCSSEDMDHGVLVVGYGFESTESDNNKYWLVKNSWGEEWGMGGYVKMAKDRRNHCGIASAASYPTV
Chain of UniProt Q96CS3 (Q96CS3 whole entry, looked up): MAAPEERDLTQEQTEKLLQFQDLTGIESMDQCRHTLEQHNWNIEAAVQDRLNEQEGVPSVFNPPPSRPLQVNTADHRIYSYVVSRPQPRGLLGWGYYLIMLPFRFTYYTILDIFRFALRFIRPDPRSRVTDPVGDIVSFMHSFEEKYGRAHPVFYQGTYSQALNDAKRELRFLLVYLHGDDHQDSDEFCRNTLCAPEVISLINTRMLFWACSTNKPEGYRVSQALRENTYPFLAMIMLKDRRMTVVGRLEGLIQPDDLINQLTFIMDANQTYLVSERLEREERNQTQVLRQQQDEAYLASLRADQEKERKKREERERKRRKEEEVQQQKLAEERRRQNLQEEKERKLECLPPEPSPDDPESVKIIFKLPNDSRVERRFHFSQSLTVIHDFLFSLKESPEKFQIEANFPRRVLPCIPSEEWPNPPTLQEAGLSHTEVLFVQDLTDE
Chain of UniProt Q9NX74 (Q9NX74 whole entry, looked up): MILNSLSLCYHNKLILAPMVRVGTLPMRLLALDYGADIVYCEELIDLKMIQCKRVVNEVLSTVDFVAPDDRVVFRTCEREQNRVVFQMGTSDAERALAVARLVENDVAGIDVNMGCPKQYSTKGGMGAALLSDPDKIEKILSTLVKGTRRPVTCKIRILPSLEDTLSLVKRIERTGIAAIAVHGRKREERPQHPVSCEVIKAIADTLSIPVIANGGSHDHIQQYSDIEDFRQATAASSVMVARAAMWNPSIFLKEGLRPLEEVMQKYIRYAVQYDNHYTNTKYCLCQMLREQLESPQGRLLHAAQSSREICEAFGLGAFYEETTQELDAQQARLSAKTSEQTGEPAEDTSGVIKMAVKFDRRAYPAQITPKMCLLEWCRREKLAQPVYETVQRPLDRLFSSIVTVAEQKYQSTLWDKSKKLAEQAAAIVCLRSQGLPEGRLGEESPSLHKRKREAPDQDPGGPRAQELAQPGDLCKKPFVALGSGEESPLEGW
Chain of UniProt P00374 (P00374 whole entry, looked up): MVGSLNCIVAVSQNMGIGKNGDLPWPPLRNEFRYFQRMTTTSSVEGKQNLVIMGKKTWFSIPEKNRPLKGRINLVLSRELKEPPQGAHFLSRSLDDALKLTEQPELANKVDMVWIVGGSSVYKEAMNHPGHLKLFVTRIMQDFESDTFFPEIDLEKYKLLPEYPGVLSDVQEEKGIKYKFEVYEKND
Chain of UniProt P13498 (P13498 whole entry, looked up): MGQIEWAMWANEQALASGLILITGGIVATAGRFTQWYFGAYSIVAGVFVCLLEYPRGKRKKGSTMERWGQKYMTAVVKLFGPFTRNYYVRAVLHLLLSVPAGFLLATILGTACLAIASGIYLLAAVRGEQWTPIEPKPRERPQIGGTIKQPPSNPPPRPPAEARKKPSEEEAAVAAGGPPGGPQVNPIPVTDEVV

Target | log2 fold change
DOCK8 (UniProt Q8NF50) | 0.038
EEF1B2 (UniProt P24534) | 0.04
CTSL (UniProt P07711) | -0.07
DNM2 (UniProt P50570) | 0.05
EIF2AK1 (UniProt Q9BQI3) | -0.007
DIAPH1 (UniProt O60610) | -0.058
DUS2 (UniProt Q9NX74) | 0.012
ERCC2 (UniProt P18074) | -0.035
DYNC1LI2 (UniProt O43237) | -0.049
DYNC1I2 isoform 5 (UniProt Q13409) | 0.019
DIP2A (UniProt Q14689) | 0.071
DMXL1 (UniProt Q9Y485) | -0.011
DDOST (UniProt P39656) | -0.074
DHFR (UniProt P00374) | 0.604 (active)
CUX1 isoform 3 (UniProt P39880) | 0.064
DNAJB12 (UniProt Q9NXW2) | -0.009
CTSV (UniProt O60911) | -0.039
EFCAB14 (UniProt O75071) | 0.006
EXOC5 (UniProt O00471) | 0.005
DUS3L (UniProt Q96G46) | -0.005

Target | log2 fold change
EFL1 (UniProt Q7Z2Z2) | 0.002
DYRK1A isoform 2 (UniProt Q13627) | -0.025
FAF2 (UniProt Q96CS3) | 0.031
ETNK1 (UniProt Q9HBU6) | 0.075
EIF4G1 isoform 8 (UniProt Q04637) | -0.1
DNAH5 (UniProt Q8TE73) | 0.117
EEA1 (UniProt Q15075) | 0.006
DBT (UniProt P11182) | 0.04
FAM118A (UniProt Q9NWS6) | -0.006
CUX1 isoform 2 (UniProt Q13948) | 0.029
DNAH11 (UniProt Q96DT5) | 0.073
EXOSC10 (UniProt Q01780) | 0.09
CYBA (UniProt P13498) | 0.05
FADS1, A0A0A0MR51 | 0.016
FAM117A (UniProt Q9C073) | -0.119
EEF1AKNMT (UniProt Q8N6R0) | -0.047
CYP51A1 (UniProt Q16850) | -0.075
FAM83D (UniProt Q9H4H8) | 0.001
DNTTIP2 (UniProt Q5QJE6) | -0.26
EED, A0A5F9ZI63 | 0.014

compound: Cc1cc(Nc2cc(CN3CCOCC3)c3nc(C)c(Cc4ccc(Cl)cc4F)n3n2)n[nH]1 [gandotinib]; test: as above
Outline: as §1

Target | log2 fold change
DOCK8 (UniProt Q8NF50) | 0.146
EEF1B2 (UniProt P24534) | -0.043
CTSL (UniProt P07711) | 0.006
DNM2 (UniProt P50570) | -0.06
EIF2AK1 (UniProt Q9BQI3) | 0.137
DIAPH1 (UniProt O60610) | -0.063
DUS2 (UniProt Q9NX74) | 0.036
ERCC2 (UniProt P18074) | -0.035
DYNC1LI2 (UniProt O43237) | 0.235
DYNC1I2 isoform 5 (UniProt Q13409) | 0.027
DIP2A (UniProt Q14689) | 0.023
DMXL1 (UniProt Q9Y485) | -0.013
DDOST (UniProt P39656) | 0.02
DHFR (UniProt P00374) | -0.194
CUX1 isoform 3 (UniProt P39880) | -0.048
DNAJB12 (UniProt Q9NXW2) | -0.073
CTSV (UniProt O60911) | -0.334
EFCAB14 (UniProt O75071) | -0.009
EXOC5 (UniProt O00471) | -0.129
DUS3L (UniProt Q96G46) | -0.027

Target | log2 fold change
EFL1 (UniProt Q7Z2Z2) | -0.056
DYRK1A isoform 2 (UniProt Q13627) | -0.102
FAF2 (UniProt Q96CS3) | 0.022
ETNK1 (UniProt Q9HBU6) | -0.057
EIF4G1 isoform 8 (UniProt Q04637) | -0.032
DNAH5 (UniProt Q8TE73) | 0.013
EEA1 (UniProt Q15075) | 0.02
DBT (UniProt P11182) | 0.005
FAM118A (UniProt Q9NWS6) | -0.44
CUX1 isoform 2 (UniProt Q13948) | -0.046
DNAH11 (UniProt Q96DT5) | 0.104
EXOSC10 (UniProt Q01780) | 0.527
CYBA (UniProt P13498) | -0.231
FADS1, A0A0A0MR51 | 0.434 (active)
FAM117A (UniProt Q9C073) | -0.053
EEF1AKNMT (UniProt Q8N6R0) | -0.09
CYP51A1 (UniProt Q16850) | -0.111
FAM83D (UniProt Q9H4H8) | -0.308 (active)
DNTTIP2 (UniProt Q5QJE6) | 0.107
EED, A0A5F9ZI63 | 0.07

From the supplement of paper PMC10849652
